The values that follow come from PubChem BioAssay (NCI).

Molecules are shown by their SMILES. This is part of a sample that, as a whole, favours compounds with a hit. Of some 83,000 tested, about 20% had one in any assay.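 Cell lines were cultured in 96-well plates, exposed to a single compound concentration, and assessed for percent growth 48 hours later.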 A number with no mark means an inactive call. Active and inactive are the calls of the source. How the source made its calls: active means growth percent below 10; inactive means the rest.

The subject of the test is OVCAR-3 ovarian. Briefly: NCI-60 one-dose screen, 48 h (100 = growth as untreated, 0 = no growth, -100 = all killed). The following applies: 10 µM unless noted.
On to `O=[As](O)(O)c1ccccc1[As](=O)(O)O`, for which the growth is 103%. The result for `Clc1ccc(COC(Cn2ccnc2)c2ccc(Cl)cc2Cl)cc1` (stereo not given) reads 40.4%.

`CN(C)C(=O)Oc1ccccc1`: the growth was 120%. For the compound `CC[C@H](C)[C@H](NC(=O)C12C3C4C1C1C2C3C41NC(C)=O)C(=O)N(C)[C@H](C[C@@H](OC(C)=O)c1nc(C(=O)N[C@@H](Cc2ccccc2)C[C@H](C)C(=O)OC)cs1)C(C)C` (stereo not given in full), the growth is -33.8% (active). The result for `COc1ccc(C(=O)c2sc3nc4c(cc3c2N)N2CCC4CC2)cc1OC` reads 100%. As for `CCC(CC)CC1(C)CC2(C)CCOC2OO1` (stereo not given), the growth is 115%. The same measure for `ClCCN(CCCl)c1ccc(/C=N\N=C\c2ccc(N(CCCl)CCCl)cc2)cc1`: 55.7%. The same measure for `CCOC(=O)C(Cc1ccc(N(CCCl)CCCl)cc1)NC(=O)C(CC(C)C)NC(C)=O` (stereo not given): -34.4% (active); for `CNCc1cccnc1`: 115%.

Regarding `CCN(CCO)C(Cc1ccccc1)c1ccccc1` (stereo not given), the growth is 109%. The result for `C=CCc1cc2c(cc1OCC)OCO2` reads 107%; that for `NC(=S)c1cn(C2OC(CO)C(O)C2O)c2ncnc(N)c12` (stereo not given), -26.2% (active); that for `O=P(N1CC1)(N1CC1)N1CCc2ccccc21`, 107%. The same measure for `Oc1ccc2c3c1OC1[C@@H](O)CC[C@@]4(O)[C@@H](C2)N(CC2CCC2)CC[C@]314` (stereo not given in full): 116%. The same measure for `COC(=O)[C@@]1(O)C[C@H]2O[C@]1(C)n1c3ccccc3c3c4c(c5c6ccccc6n2c5c31)C(=O)NC4`: -19.2% (active); for `N#CC1(C#N)C(c2ccc(N(CCCl)CCCl)cc2)OC23CCCCC2C1(C#N)C(=N)O3` (stereo not given): 98.5%; for `COC(=O)[C@@H](C)C[C@H](Cc1ccccc1)NC(=O)c1nc([C@@H](C[C@H](C(C)C)N(C)C(=O)[C@@H](NC(=O)[C@H]2CC(=O)CCN2C)C(C)C)OC(C)=O)sc1C(C)C`: -15.6% (active). For `Nc1ccc2c(c1)oc1ccccc12`, the growth was 103%.

Regarding `CNC(=O)Oc1ccc(C(C)(C)C)cc1OC(=O)NC`, the growth was 102%.

In the case of `COc1cc2c(cc1OCCCCn1c(-c3cccs3)nc3ccccc31)N=C[C@@H]1CCCN1C2=O`, the growth is -10.9% (active). Regarding `CC[C@H](C)[C@H](NC(=O)C12C3C4C1C1C2C3C41NC)C(=O)N(C)[C@H](C[C@@H](OC(C)=O)c1nc(C(=O)N[C@@H](Cc2ccccc2)C[C@H](C)C(=O)OC)cs1)C(C)C` (stereo not given in full), the growth is -28.1% (active). The result for `COc1ccc(N(CC(=O)NCCC[Te]c2ccccc2)C(=O)CCSC2=C(C)C(=O)c3ccccc3C2=O)cc1` reads -40.4% (active). The same measure for `NC(=Nc1ccccc1)N[N+](=O)[O-]`: 110%. The same measure for `C[S+]1C=Cc2ccccc2C1c1ccc(Cl)cc1` (stereo not given): 89.8%; for `CC(C)[C@]12O[C@H]1[C@@H]1O[C@]13[C@]1(O[C@H]1C[C@H]1c4c(C(=O)c5ccccc5)oc(OC(=O)c5ccccc5)c4CC[C@@]13C)[C@@H]2O`: -57.5% (active). Regarding `CN(C)CC(C(=O)Cc1ccccc1)c1ccccc1` (stereo not given), the growth was 6.54% (active). In the case of `O=C1C=C2C(=CCOC2O)O1` (stereo not given), the growth is -78.6% (active).

As for `Nc1ccc2c(c1)Cc1cc(Br)ccc1-2`, the growth was 114%. `O=c1[nH]c2ccc([N+](=O)[O-])cc2c(=O)o1`: the growth is 113%. Consider `CN1CC(CNC(=O)OCc2ccccc2)CC2c3cccc4c3c(cn4C)CC21` (stereo not given), for which the growth is 61.9%. The result for `NC(=O)c1c(Br)n(C2OC(CO)C(O)C2O)c2ncnc(N)c12` (stereo not given) reads -43.3% (active); that for `Cc1cc(N(CCCl)CCCl)ccc1/C=N\NC(=O)c1ccncc1`, 90.8%; that for `COC(=O)CCC1=C(C)c2cc3[n-]c(cc4nc(cc5[n-]c(cc1n2)c(CCC(=O)OC)c5C)C=C4C)cc3C.[Cd+2]`, -58.1% (active). The same measure for `CCCC(C)C1(CC)C(=O)NC(=O)N(C)C1=O` (stereo not given): 108%; for `CC(=O)c1ccc(C(=O)NCC2CCC3(CC2)OOC2(CCCCC2)OO3)cc1`: 83%.
